Measured values as given in PubChem BioAssay AID1845227 (National Center for Advancing Translational Sciences (NCATS), 2023).
Records with an inconclusive call do not appear. A call without a number means that no potency is given here. Activity calls are given as the source filed them. Calls follow the shape of the dose curve; as a rule, active = well fitted inhibition curve with a large enough effect; inconclusive = small, poorly fitted or top-dose-only effect; inactive = no such curve, though single readings can be large or run the other way.

Each compound was assayed against Luciferin 4-monooxygenase (Photinus pyralis) (UniProt P08659) (assay: Confirmatory firefly luciferase (FLuc) qHTS assay for identification of artifact compounds). Settings: purified FLuc enzyme, luminescence, 5 min; series mostly up to 38.9 µM.
Text: PI: Alexander Tropsha Ph.D. UNC Eshelman School of Pharmacy University of North Carolina, Chapel Hill, North Carolina Hits from high-throughput screening (HTS) of chemical libraries are often false positives due to their interference with the assay detection technology. In response to this problem, we generated the largest publicly available library of chemical liabilities and developed a free webtool to predict HTS artifacts, both of which are described herein. More specifically, we generated, curated, and integrated HTS datasets for thiol reactivity, redox activity, and luciferase (firefly and nano) activity. Using these curated datasets, we developed and validated several Quantitative Structure-Interference Relationship (QSIR) models to predict nuisance behavior. […] These models were employed for virtual profiling of the National Center for Advancing Translational Science's (NCATS) in-house library, and 256 compounds for each assay were selected for the experimental validation of nuisance behavior. The BA for these external predictions ranged from 58 to 78% for compounds within the applicability domains of the models. […] The models developed in this study, along with aggregation models previously developed by our group (SCAM Detective) were implemented in "Liability Predictor," an online tool which may be used as part of chemical library design or for triaging HTS hits. Both the models and the curated datasets are publicly available at https://liability.mml.unc.edu/.
PROTOCOL TABLE SEQUENCE No. (e.g., 1, 2, 3, etc.); […] (e.g., Cells, Incubation, Reagent, etc.); VALUE; DESCRIPTION. 1; Reagent; 3 uL; Luciferase substrate mixture. 2; Compounds and control; 16 nL; Kalypsis pin tool (Wako USA) equipped with a 1536-well pin head. 3; Incubation; 15 min. 4; Reagent; 1 uL; Luciferase enzyme. 5; Incubation; 5 min. 6; Detection; Luminescence, ViewLux microplate reader. NOTES (numbers refer to Sequence numbers above) 1. 3 uL of luciferase substrate mixture containing D-luciferin and ATP (final concentrations of 10 uM and 10 uM, respectively) in assay buffer (10 mM Mg-acetate, 0.01% Tween-20, 0.05% bovine serum albumin, 50 mM Tris acetate, pH 7.6) was dispensed into all wells of a 1536-well assay plate (solid-bottom white plate; Greiner Bio One, Monroe, NC). 2. A Wako Pin-tool (Wako Automation, Richmond, VA) was used to transfer 16 nL of compounds (consisting of 7-plates in qHTS format, final concentration range 18.3 nM to 114 uM) or control PTC124 (final concentration range 1.22 nM to 40 uM). 3. 15 min. incubation at room temperature protected from light. 4. 1 uL of luciferase enzyme (final concentration 10 nM, Photinus pyralis luciferase) or buffer was dispensed for a final assay volume of 4 uL. 5. Plates were centrifuged (121xg, 15 seconds) and incubated for 5 minutes. 6. Samples were read for luminescence on a ViewLux CCD imager (PerkinElmer). Data were normalized to no-enzyme (0% activity) and no-inhibitor (DMSO; 100%) controls and the resulting percent inhibition data were fitted to a 4-parameter Hill equation using NCATS in-house software.
Potency is read from the fitted curve at half-maximal effect.

| SMILES | Potency |
| --- | --- |
| CCOC(=O)c1c(S(=O)(=O)N2CCCC(C(=O)Nc3cccc(C)n3)C2)c(C)n(C)c1C (stereo not given) | inactive |
| Nc1ccc(F)cc1F | inactive |
| CC1CCN(c2nc3ccccc3nc2SCC(=O)Nc2ccccc2C(C)C)CC1 | inactive |
| COc1cccc(-c2nnc(Nc3nc4c(OC)cccc4s3)o2)c1 | inactive |
| CCOC(=O)c1c(C)[nH]c(C)c1S(=O)(=O)N1CCC(C(=O)N2CCN(c3ccccc3)CC2)CC1 | inactive |
| O=C(C1CCC(CNS(=O)(=O)c2cccc3cccnc23)CC1)N1CCCCC1 (stereo not given) | inactive |
| Cc1cc(Cl)ccc1NC(=O)c1cc2ccccn2n1 | 8.64 µM (active) |
| C[C@H](CCC(=O)NCCS(=O)(=O)O)C1CC[C@H]2C3CC[C@@H]4C[C@H](O)CC[C@]4(C)C3C[C@H](O)[C@]12C (stereo not given in full) | inactive |
| COc1cccc(NCc2ccc(O)c3ncccc23)n1 | inactive |
| Cc1ccc(Nc2c(-c3ccc(C)cc3)nc3c(C)cccn23)cc1 | inactive |
| CCC(Sc1ncc(S(=O)(=O)c2ccc(Cl)cc2)c(=O)[nH]1)C(=O)Nc1ccc(OC)cc1 (stereo not given) | inactive |
| NC(=O)c1ccc(-c2noc(-c3cccc(Cl)c3)n2)cc1 | inactive |
| CCOC(=O)c1ccccc1Nc1cc(C)nc2nc(-c3ccco3)nn12 | inactive |
| COc1cc(C2C(C(=O)Nc3ccc(Cl)cc3)=C(C)Nc3nc(SC)nn32)cc(OC)c1OC (stereo not given) | inactive |
| COCCNC(=O)CCCn1c(SCC(=O)Nc2cccc(C)c2)nc2c(sc3ccccc32)c1=O | inactive |
| Cc1c(C(=O)N(C)C)sc2c1c(=O)n(-c1ccc(Cl)cc1)c(=O)n2Cc1ccccc1F | inactive |
| O=C(O)Cc1cc(F)c(S(=O)(=O)N2CCN(S(=O)(=O)c3ccc4c(c3)OCCO4)CC2)cc1F | inactive |
| CCc1ccc(NC(=O)CN2C(=O)C3(SCC(=O)N3c3ccc(F)c(F)c3)c3ccccc32)cc1 (stereo not given) | inactive |
| CC1=CC23C(=O)C(C=C(CO)[C@@H](O)[C@]2(O)[C@H]1O)[C@H]1[C@@H](C[C@H]3C)C1(C)C (stereo not given in full) | inactive |
| CCCNC(=O)c1ccccc1NC(=O)c1nsc2ccccc12 | inactive |

| SMILES | Potency |
| --- | --- |
| CCCCN(CCCC)C(=O)c1cc2c(=O)n3ccccc3nc2s1 | inactive |
| O=C(O)C1CC2CCCCC2N1C(=O)c1ccc(Cl)cc1 (stereo not given) | inactive |
| CCCc1cc(=O)[nH]c(SCc2nc(-c3ccccc3F)no2)n1 | inactive |
| Cc1ccc(-c2nc3scc(CCNS(=O)(=O)c4ccc(F)c(C)c4)n3n2)cc1 | inactive |
| CNc1oc(-c2ccc3cnccc3c2)nc1C#N | inactive |
| CC(CCc1ccccc1)NC(=O)Cn1c(=O)nc(-c2ccccc2F)c2cc(Cl)ccc21 (stereo not given) | inactive |
| CC(C)Nc1ccc(-c2nc(-c3ccccn3)no2)cc1[N+](=O)[O-] | 3.44 µM (active) |
| COc1ccc(NC(=O)C2CCCN(S(=O)(=O)c3cccc4nonc34)C2)cc1Cl (stereo not given) | inactive |
| Cc1cccc(C(=O)Nc2ccc(-c3nc4ncccc4o3)cc2C)c1 | inactive |
| COc1ccc(N2CC(NC(=O)COc3ccccc3)CC2=O)cc1OC (stereo not given) | inactive |
| Cc1cc(-c2ccccc2)n2nc(-c3ccc(Cl)cc3)cc2n1 | inactive |
| Cc1ccc(NC(=O)c2ccc3[nH]c(C)cc(=O)c3c2)cc1 | inactive |
| COC(=O)CN1C(=O)[C@@H]2[C@H](C1=O)[C@@H]1CC(C(=O)OC)=C[C@@H](C(=O)OC)C3C1=C(C(=O)C31CCCCC1)[C@@H]2C (stereo not given in full) | inactive |
| CCc1cccc(NC(=O)C2CCC(CNS(=O)(=O)c3csc(C(N)=O)c3)CC2)c1 (stereo not given) | inactive |
| CCOc1ccc(N=C(C)Nc2ccc(OCC)cc2)cc1 | inactive |
| O=c1cc(-c2ccc(O)cc2)oc2cc(O[C@H]3OC(CO)C(O)C(O)C3O)cc(O)c12 (stereo not given in full) | inactive |
| CC(C)=CCC/C(C)=C/C=O | inactive |
| CCc1ccccc1NC(=O)c1nc(-c2ccncc2)no1 | inactive |
| COc1ccc(NC(=O)c2cc(-c3ccccc3O)no2)cc1 | inactive |
| COc1ccc(CNC(=O)C(C)n2nc(C)c3c(C)n(-c4ccccc4)nc3c2=O)c(OC)c1 (stereo not given) | inactive |
